# Data reported in PubChem BioAssay AID1159580 (chemical genetic matrix, 2015).
# Among all 5,500 compounds or so, about 2,000 (36%) were called active. Roughly 18% stayed inconclusive and do not appear here. Some of the results follow. Values without a mark were called inactive. No stated cut-off is given here; in the data, active means normalized growth mostly below about 0.91 (no sharp cut-off); inconclusive means no clear call, values can overlap the other calls; inactive means mostly above about 0.92.
# Test: chemical genetic growth profiling, strain panel (AID 1159580);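 further: tested at 20 µM; growth read once vehicle control cultures reached saturation at 30 °C; 1 = growth at the plate median or of vehicle wells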
# Conditions: S. cerevisiae deletion strains, growth OD
# [1] = locus YAL040C, strain CLN3, stronger effect = lower value
# [2] = locus YCL061C, strain MRC1 (second series), stronger effect = lower value
# [3] = locus YDR363W, strain ESC2, stronger effect = lower value
# [4] = locus YER002W, strain NOP16, stronger effect = lower value
# [5] = locus YMR307W, strain GAS1, stronger effect = lower value
# [6] = locus YNL175C, strain NOP13, stronger effect = lower value
# [7] = locus YNL197C, strain WHI3, stronger effect = lower value
# [8] = locus YNL224C, strain SQS1, stronger effect = lower value
# [9] = locus YNL322C, strain KRE1, stronger effect = lower value
# [10] = locus YOR083W, strain WHI5 (second series), stronger effect = lower value
# [11] = locus YPL241C, strain CIN2, stronger effect = lower value
# [12] = locus YDR150W, strain NUM1, stronger effect = lower value
# [13] = locus YGR078C, strain PAC10, stronger effect = lower value
# [14] = locus YJR075W, strain HOC1, stronger effect = lower value
# [15] = locus YMR263W, strain SAP30, stronger effect = lower value
# [16] = locus YNL153C, strain GIM3, stronger effect = lower value
# [17] = locus YPL055C, strain LGE1, stronger effect = lower value
# [18] = locus YNL128W, strain TEP1, stronger effect = lower value
# [19] = locus YAL013W, strain DEP1, stronger effect = lower value
# [20] = locus YGR229C, strain SMI1, stronger effect = lower value
smiles,measurement,setting,value
Cc1cccc(C2CN(C)CCc3c2cc(O)c(O)c3Cl)c1 (stereo not drawn),normalized growth,[1],1.01
same,normalized growth,[2],0.988
same,normalized growth,[3],1
same,normalized growth,[4],1.01
same,normalized growth,[5],1.01
same,normalized growth,[6],1.01
same,normalized growth,[7],1.01
same,normalized growth,[8],1.01
same,normalized growth,[9],0.973
same,normalized growth,[10],1.01
same,normalized growth,[11],0.996
Oc1cc2c(c(Cl)c1O)CCNCC2c1ccccc1 (stereo not drawn),normalized growth,[1],0.985
same,normalized growth,[2],0.985
same,normalized growth,[12],0.925 (active)
same,normalized growth,[3],0.977
same,normalized growth,[4],0.978
same,normalized growth,[13],0.995
same,normalized growth,[14],0.875 (active)
same,normalized growth,[15],1.01
same,normalized growth,[5],0.988
same,normalized growth,[16],0.967
same,normalized growth,[6],1.02
same,normalized growth,[7],1.01
same,normalized growth,[8],1.04
same,normalized growth,[9],0.981
same,normalized growth,[10],1.01
same,normalized growth,[17],0.57 (active)
same,normalized growth,[11],0.981
Oc1ccc(C2CNCCc3c2cc(O)c(O)c3Cl)cc1 (stereo not drawn),normalized growth,[1],0.987
same,normalized growth,[2],0.986
same,normalized growth,[3],1.03
same,normalized growth,[4],0.997
same,normalized growth,[15],0.994
same,normalized growth,[5],1.02
same,normalized growth,[18],0.984
same,normalized growth,[16],0.935
same,normalized growth,[6],1
same,normalized growth,[7],0.977
same,normalized growth,[8],1.06
same,normalized growth,[9],1.02
same,normalized growth,[10],0.965
same,normalized growth,[17],0.989
same,normalized growth,[11],0.981
C=CCN1CCc2c(cc(O)c(O)c2Cl)C(c2ccccc2)C1 (stereo not drawn),normalized growth,[19],0.917
same,normalized growth,[1],0.992
same,normalized growth,[2],0.934 (active)
same,normalized growth,[12],0.907 (active)
same,normalized growth,[3],0.891
same,normalized growth,[4],0.996
same,normalized growth,[15],0.995
same,normalized growth,[5],0.993
same,normalized growth,[16],0.911
same,normalized growth,[6],0.981
same,normalized growth,[7],0.904
same,normalized growth,[8],1.04
same,normalized growth,[9],0.754 (active)
same,normalized growth,[10],0.958
C=CCN1CCc2cc(O)c(O)cc2C(c2ccccc2)C1 (stereo not drawn),normalized growth,[19],0.95
same,normalized growth,[1],1.06
same,normalized growth,[2],0.979
same,normalized growth,[3],0.994
same,normalized growth,[4],1.02
same,normalized growth,[13],1.01
same,normalized growth,[20],0.917
same,normalized growth,[15],1
same,normalized growth,[5],1
same,normalized growth,[18],1.02
same,normalized growth,[16],1.01
same,normalized growth,[6],1.02
same,normalized growth,[7],1.02
same,normalized growth,[8],1
same,normalized growth,[9],0.966
same,normalized growth,[10],1.02
C=CCN1CCc2c(cc(O)c(O)c2Br)[C@@H](c2ccccc2)C1,normalized growth,[1],1.03
same,normalized growth,[3],0.8 (active)
same,normalized growth,[4],1
same,normalized growth,[16],0.945
same,normalized growth,[6],1.04
same,normalized growth,[7],0.98
same,normalized growth,[8],1.02
same,normalized growth,[10],0.987
same,normalized growth,[11],0.122 (active)
CN1CCc2cc(O)c(O)cc2C(c2ccccc2)C1 (stereo not drawn),normalized growth,[19],1.02
same,normalized growth,[1],1
same,normalized growth,[2],0.997
same,normalized growth,[3],1.02
same,normalized growth,[4],1
same,normalized growth,[15],1
same,normalized growth,[5],0.998
same,normalized growth,[18],1
same,normalized growth,[16],1.01
same,normalized growth,[6],1.01
same,normalized growth,[7],1.01
same,normalized growth,[8],1
same,normalized growth,[9],1
same,normalized growth,[10],1.01
same,normalized growth,[11],1
CN1CCc2cc(Cl)c(O)cc2[C@@H](c2ccccc2)C1,normalized growth,[1],1.01
same,normalized growth,[2],1
same,normalized growth,[3],1.01
same,normalized growth,[4],1.04
same,normalized growth,[20],1.03
same,normalized growth,[5],0.993
same,normalized growth,[16],1.02
same,normalized growth,[6],1.01
same,normalized growth,[7],0.995
same,normalized growth,[8],1.01
same,normalized growth,[10],1.03
same,normalized growth,[17],0.995
CN1CCc2c(cc(O)c(O)c2Cl)C(c2cccc(Cl)c2)C1 (stereo not drawn),normalized growth,[1],1.07
same,normalized growth,[2],0.945
same,normalized growth,[3],0.962
same,normalized growth,[4],1.01
same,normalized growth,[14],0.837 (active)
same,normalized growth,[5],0.993
same,normalized growth,[6],1
same,normalized growth,[7],0.991
same,normalized growth,[8],1.01
same,normalized growth,[9],0.917
same,normalized growth,[10],0.982
same,normalized growth,[17],0.466 (active)
same,normalized growth,[11],0.927 (active)
O=C(CC[N+](=O)[O-])OC[C@H]1O[C@@H](O)[C@H](OC(=O)CC[N+](=O)[O-])[C@@H](OC(=O)CC[N+](=O)[O-])[C@@H]1OC(=O)CC[N+](=O)[O-],normalized growth,"locus YBR021W, strain FUR4, stronger effect = lower value",1.04
same,normalized growth,"locus YBR229C, strain ROT2, stronger effect = lower value",1.02
same,normalized growth,"locus YCL029C, strain bik1, stronger effect = lower value",1.01
same,normalized growth,"locus YDL035C, strain GPR1, stronger effect = lower value",1.08
same,normalized growth,"locus YDL074C, strain BRE1, stronger effect = lower value",1.18
same,normalized growth,"locus YDL101C, strain DUN1, stronger effect = lower value",1.02
same,normalized growth,"locus YDL185W, strain tfp1, stronger effect = lower value",1.01
same,normalized growth,"locus YDL192W, strain arf1, stronger effect = lower value",1.03
same,normalized growth,"locus YDR101C, strain arx1, stronger effect = lower value",1.01
same,normalized growth,[12],1.03
same,normalized growth,"locus YDR162C, strain NBP2, stronger effect = lower value",1.05
same,normalized growth,"locus YDR318W, strain mcm21, stronger effect = lower value",1.03
same,normalized growth,"locus YDR388W, stronger effect = lower value",0.999
same,normalized growth,"locus YDR502C, strain sam2, stronger effect = lower value",1.02
same,normalized growth,"locus YEL061C, strain CIN8, stronger effect = lower value",1.03
same,normalized growth,"locus YER110C, stronger effect = lower value",0.998
same,normalized growth,"locus YER155C, strain BEM2, stronger effect = lower value",1.01
same,normalized growth,"locus YER167W, strain BCK2, stronger effect = lower value",1.02
same,normalized growth,"locus YGL078C, strain dbp3, stronger effect = lower value",1
same,normalized growth,"locus YGL086W, strain mad1, stronger effect = lower value",1.01
same,normalized growth,"locus YGL248W, strain PDE1, stronger effect = lower value",1.05
same,normalized growth,"locus YGR135W, strain pre9, stronger effect = lower value",1.01
same,normalized growth,"locus YGR252W, strain gcn5, stronger effect = lower value",1.04
same,normalized growth,"locus YHR030C, strain SLT2, stronger effect = lower value",1.02
same,normalized growth,"locus YHR079C, strain IRE1 (second series), stronger effect = lower value",0.998
same,normalized growth,"locus YHR094C, strain hxt1, stronger effect = lower value",1.01
same,normalized growth,"locus YHR129C, strain ARP1, stronger effect = lower value",1.04
same,normalized growth,"locus YHR200W, strain rpn10, stronger effect = lower value",1.02
same,normalized growth,"locus YIL066C, strain RNR3, stronger effect = lower value",1.04
same,normalized growth,"locus YIL073C, strain SPO22, stronger effect = lower value",1.13
same,normalized growth,"locus YIL125W, strain kgd1, stronger effect = lower value",1
same,normalized growth,"locus YIR030C, strain dcg1, stronger effect = lower value",1.03
same,normalized growth,"locus YJL095W, strain BCK1, stronger effect = lower value",1.08
same,normalized growth,"locus YJL134W, strain LCB3, stronger effect = lower value",1.02
same,normalized growth,"locus YJL168C, strain set2, stronger effect = lower value",1.01
same,normalized growth,"locus YJL187C, strain SWE1 (second series), stronger effect = lower value",1.04
same,normalized growth,"locus YKL009W, strain mrt4, stronger effect = lower value",0.993
same,normalized growth,"locus YKL068W, stronger effect = lower value",1
same,normalized growth,"locus YKL085W, strain MDH1 (second series), stronger effect = lower value",1.01
same,normalized growth,"locus YKL085W, strain MDH1, stronger effect = lower value",1.01
same,normalized growth,"locus YKR001C, strain vps1, stronger effect = lower value",1.07
same,normalized growth,"locus YLR039C, strain RIC1, stronger effect = lower value",1.23
same,normalized growth,"locus YLR058C, strain SHM2, stronger effect = lower value",1.03
same,normalized growth,"locus YLR102C, strain apc9, stronger effect = lower value",0.991
same,normalized growth,"locus YLR268W, strain sec22, stronger effect = lower value",1.04
same,normalized growth,"locus YLR330W, strain CHS5, stronger effect = lower value",1.03
same,normalized growth,"locus YLR342W, strain FKS1 (second series), stronger effect = lower value",1.06
same,normalized growth,"locus YLR371W, strain rom2, stronger effect = lower value",1.02
same,normalized growth,"locus YLR418C, strain cdc73, stronger effect = lower value",1.15
same,normalized growth,"locus YML016C, strain PPZ1, stronger effect = lower value",1.02
same,normalized growth,"locus YML032C, strain rad52, stronger effect = lower value",0.999
same,normalized growth,"locus YML124C, strain tub3, stronger effect = lower value",1.02
same,normalized growth,"locus YMR078C, strain ctf18, stronger effect = lower value",1.01
same,normalized growth,"locus YMR223W, strain ubp8, stronger effect = lower value",1.02
same,normalized growth,[5],1.24
same,normalized growth,"locus YNL067W, strain RPL9B, stronger effect = lower value",1.02
same,normalized growth,[16],1.05
same,normalized growth,"locus YNL233W, strain BNI4, stronger effect = lower value",1.08
same,normalized growth,"locus YNL250W, strain rad50, stronger effect = lower value",0.995
same,normalized growth,"locus YNL271C, strain bni1, stronger effect = lower value",1.01
same,normalized growth,"locus YNL298W, strain CLA4, stronger effect = lower value",1.01
same,normalized growth,"locus YNL307C, strain MCK1, stronger effect = lower value",1.01
same,normalized growth,"locus YNR052C, strain pop2, stronger effect = lower value",1
same,normalized growth,"locus YOL012C, strain htz1",1.02
same,normalized growth,"locus YOL147C, strain pex11, stronger effect = lower value",0.996
same,normalized growth,"locus YOR061W, strain CKA2, stronger effect = lower value",1.02
same,normalized growth,"locus YOR069W, strain VPS5, stronger effect = lower value",1.02
same,normalized growth,"locus YOR136W, strain idh2, stronger effect = lower value",1.01
same,normalized growth,"locus YOR144C, strain elg1, stronger effect = lower value",1
same,normalized growth,"locus YOR184W, strain ser1, stronger effect = lower value",1.03
same,normalized growth,"locus YOR316C, strain cot1, stronger effect = lower value",0.992
same,normalized growth,"locus YPR119W, strain clb2, stronger effect = lower value",0.998
same,normalized growth,"locus YPR141C, strain kar3, stronger effect = lower value",1
same,normalized growth,"locus YPR163C, strain tif3, stronger effect = lower value",1.01
same,normalized growth,"locus YPR167C, strain met16, stronger effect = lower value",1.02
same,normalized growth,"strain wtn01, stronger effect = lower value",1.02
